Measurements as given in PubChem BioAssay (NCI).
This is part of a sample that, as a whole, favours compounds with a hit. Of some 83,000 tested, about 20% had one in any assay.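 How to read the values: 0–100, growth inhibition (40 = 60% inhibited); 0, no net growth; -100 to 0, cell death (-40 = 40% of starting cells died; -100 = all dead).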 Values without a mark were called inactive. Calls of active or inactive are those of the source. How the source made its calls: active means growth percent below 10; inactive means the rest.

Legend:
Test in all cases: NCI-60 one-dose screen, 48 h (100 = growth as untreated, 0 = no growth, -100 = all killed)
Details in all cases: 10 µM unless noted
NCI-H23 lung = system: NCI-H23 lung
NCI-H226 lung = system: NCI-H226 lung
NCI-H322M lung = system: NCI-H322M lung
HOP-62 NSCLC = system: HOP-62 NSCLC
NCI-H460 lung = system: NCI-H460 lung
HOP-92 NSCLC = system: HOP-92 NSCLC
NCI-H522 lung = system: NCI-H522 lung
A549/ATCC NSCLC = system: A549/ATCC NSCLC
786-0 renal = system: 786-0 renal
COLO 205 colon = system: COLO 205 colon
DU-145 prostate = system: DU-145 prostate
K-562 leukemia = system: K-562 leukemia
MALME-3M melanoma = system: MALME-3M melanoma
MDA-MB-231 breast = system: MDA-MB-231 breast
RXF 393 renal = system: RXF 393 renal
SF-268 CNS = system: SF-268 CNS
SF-295 CNS = system: SF-295 CNS
SF-539 CNS = system: SF-539 CNS
UACC-257 melanoma = system: UACC-257 melanoma
M14 melanoma = system: M14 melanoma

Q: Which growth (NCI-H23 lung) does the source give for `CN1CCN(c2ccc(NC(=O)c3cncnc3Nc3ccc(OCc4ccccn4)c(Cl)c3)cc2)CC1` here?
A: Its growth is 70.1%.

Q: And the growth (NCI-H226 lung)?
A: The growth was 70.2%.

Q: And the growth (NCI-H322M lung)?
A: Its growth is 62.2%.

Q: What about the growth (HOP-62 NSCLC) of the same molecule?
A: The growth was 3.8% (active).

Q: What about the growth (NCI-H460 lung) of the same molecule?
A: Its growth is 27.8%.

Q: What about the growth (HOP-92 NSCLC) of the same molecule?
A: The growth was 45.7%.

Q: What about the growth (NCI-H522 lung) of the same molecule?
A: Its growth is 55.4%.

Q: What about the growth (A549/ATCC NSCLC) of the same molecule?
A: The growth was 25.9%.

Q: And the growth (786-0 renal)?
A: Its growth is -82.4% (active).

Q: What about the growth (COLO 205 colon) of the same molecule?
A: Its growth is -3.55% (active).

Q: What about the growth (DU-145 prostate) of the same molecule?
A: The growth was 56.5%.

Q: What about the growth (K-562 leukemia) of the same molecule?
A: Its growth is -21.4% (active).

Q: What about the growth (MALME-3M melanoma) of the same molecule?
A: Its growth is -55.1% (active).

Q: What about the growth (MDA-MB-231 breast) of the same molecule?
A: The growth was -11.2% (active).

Q: What about the growth (RXF 393 renal) of the same molecule?
A: Its growth is 27.9%.

Q: And the growth (SF-268 CNS)?
A: The growth was 68.9%.

Q: And the growth (SF-295 CNS)?
A: Its growth is 61%.

Q: And the growth (SF-539 CNS)?
A: The growth was -12.7% (active).

Q: What about the growth (UACC-257 melanoma) of the same molecule?
A: The growth was 39%.

Q: And the growth (M14 melanoma)?
A: The growth was -72.8% (active).

Q: `Oc1ccc(CN2CCC(N3CCCCC3)CC2)c2cccnc12` was tested. Which growth (NCI-H23 lung) did it give?
A: The growth was 19%.

Q: What about the growth (NCI-H226 lung) of the same molecule?
A: Its growth is 69.8%.

Q: What about the growth (NCI-H322M lung) of the same molecule?
A: The growth was 31.3%.

Q: What about the growth (HOP-62 NSCLC) of the same molecule?
A: The growth was 5.32% (active).

Q: What about the growth (NCI-H460 lung) of the same molecule?
A: Its growth is 9.43% (active).

Q: What about the growth (HOP-92 NSCLC) of the same molecule?
A: The growth was -11.8% (active).

Q: And the growth (NCI-H522 lung)?
A: The growth was -1.28% (active).

Q: And the growth (A549/ATCC NSCLC)?
A: The growth was 17.4%.

Q: And the growth (786-0 renal)?
A: The growth was 48.2%.

Q: And the growth (COLO 205 colon)?
A: The growth was 112%.

Q: And the growth (DU-145 prostate)?
A: The growth was 37.9%.

Q: And the growth (K-562 leukemia)?
A: Its growth is 15.8%.

Q: And the growth (MALME-3M melanoma)?
A: Its growth is 9.88% (active).

Q: And the growth (MDA-MB-231 breast)?
A: Its growth is 15.2%.

Q: And the growth (RXF 393 renal)?
A: The growth was 29.6%.

Q: What about the growth (SF-268 CNS) of the same molecule?
A: The growth was 38.9%.

Q: What about the growth (SF-295 CNS) of the same molecule?
A: Its growth is 38.4%.

Q: And the growth (SF-539 CNS)?
A: Its growth is 22%.

Q: And the growth (UACC-257 melanoma)?
A: Its growth is 21%.

Q: And the growth (M14 melanoma)?
A: The growth was 30.3%.

Q: For `C#CCOc1cccc(Nc2ncnc3c(NC(=O)C=C)cccc23)c1`, which growth (NCI-H23 lung) is on record?
A: The growth was 38.9%.

Q: What about the growth (NCI-H226 lung) of the same molecule?
A: Its growth is 52%.

Q: And the growth (NCI-H322M lung)?
A: Its growth is 54.9%.

Q: What about the growth (HOP-62 NSCLC) of the same molecule?
A: Its growth is 39%.

Q: What about the growth (NCI-H460 lung) of the same molecule?
A: Its growth is 12.8%.

Q: What about the growth (HOP-92 NSCLC) of the same molecule?
A: The growth was 9.26% (active).

Q: And the growth (NCI-H522 lung)?
A: Its growth is -5.23% (active).

Q: And the growth (A549/ATCC NSCLC)?
A: Its growth is 27.5%.

Q: What about the growth (786-0 renal) of the same molecule?
A: The growth was 14%.

Q: What about the growth (COLO 205 colon) of the same molecule?
A: Its growth is 26.3%.

Q: What about the growth (DU-145 prostate) of the same molecule?
A: The growth was -1.57% (active).

Q: What about the growth (K-562 leukemia) of the same molecule?
A: Its growth is 5% (active).

Q: What about the growth (MALME-3M melanoma) of the same molecule?
A: Its growth is 31.3%.

Q: And the growth (MDA-MB-231 breast)?
A: The growth was 26.3%.

Q: What about the growth (RXF 393 renal) of the same molecule?
A: The growth was -3.19% (active).

Q: What about the growth (SF-268 CNS) of the same molecule?
A: The growth was 20.7%.

Q: What about the growth (SF-295 CNS) of the same molecule?
A: The growth was 53.6%.

Q: And the growth (SF-539 CNS)?
A: The growth was 5.67% (active).

Q: What about the growth (UACC-257 melanoma) of the same molecule?
A: The growth was 33%.

Q: And the growth (M14 melanoma)?
A: The growth was 19.9%.
